Results as given in PubChem BioAssay (NCI).
This is part of a sample that, as a whole, favours compounds with a hit. Of some 83,000 tested, about 20% had one in any assay.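 Negative percent growth values reflect cell death: -40 means 40% of the cells present at the start died, and -100 means all died.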 Unmarked numbers belong to inactive results. The source made the active and inactive calls. Rule for the calls: active = growth percent below 10; inactive = the rest.

Assays:
Experiment in all cases: NCI-60 one-dose screen, 48 h (100 = growth as untreated, 0 = no growth, -100 = all killed)
Conditions in all cases: 10 µM unless noted
NCI-H23 lung = tested on: NCI-H23 lung
NCI-H226 lung = tested on: NCI-H226 lung
NCI-H322M lung = tested on: NCI-H322M lung
HOP-62 NSCLC = tested on: HOP-62 NSCLC
NCI-H460 lung = tested on: NCI-H460 lung
HOP-92 NSCLC = tested on: HOP-92 NSCLC
NCI-H522 lung = tested on: NCI-H522 lung
A549/ATCC NSCLC = tested on: A549/ATCC NSCLC
786-0 renal = tested on: 786-0 renal
COLO 205 colon = tested on: COLO 205 colon

Row | Compound | growth (NCI-H23 lung) | growth (NCI-H226 lung) | growth (NCI-H322M lung) | growth (HOP-62 NSCLC) | growth (NCI-H460 lung) | growth (HOP-92 NSCLC) | growth (NCI-H522 lung) | growth (A549/ATCC NSCLC) | growth (786-0 renal) | growth (COLO 205 colon)
1 | O=C(O)c1cn(C2CC2)c2cc(N3CCN(C(=O)CSc4nc(NS(=O)(=O)c5ccccc5)cc(=O)[nH]4)CC3)c(F)cc2c1=O | 94.3% | 96.2% | 92.5% | 116% | 96.2% | 106% | 95.6% | 110% | 111% | 109%
2 | c1ccc(OCC[P+](c2ccccc2)(c2ccccc2)c2ccccc2)cc1 | 7.98% (active) | 38.5% | 59.4% | 26.8% | 17.1% | -5.38% (active) | -9.67% (active) | 30.9% | 53.2% | 2.02% (active)
3 | NCC(=O)NS(=O)(=O)OC[C@H]1O[C@@H](n2cnc3c(N)ncnc32)[C@H](O)[C@@H]1O | 5.7% (active) | -54.6% (active) | -1.74% (active) | -32.1% (active) | 3.35% (active) | 17.3% | -51.6% (active) | 9.7% (active) | -7.02% (active) | 48.5%
4 | CCCC(=O)Oc1ccc(/C(=C(\C)c2ccc(Cl)cc2)c2ccc(OCCN(CC)CC)cc2)cc1 | -33.4% (active) | 68.4% | 24.1% | -57.1% (active) | -83.9% (active) | -13.1% (active) | -55% (active) | -51% (active) | -89.6% (active) | -84% (active)
5 | Nc1ncc(-c2ccc3ncnc(Nc4ccc(F)c(Cl)c4)c3c2)cn1 | 56.2% | 55.5% | 33% | 57.5% | 11.9% | 31.9% | 42.9% | 34.6% | 6.18% (active) | 32.3%
6 | Clc1ccc2c(NCCNc3nc(Cl)nc4ccccc34)ccnc2c1 | -61.7% (active) | -80% (active) | -26.4% (active) | -68.6% (active) | -65.4% (active) | -67.6% (active) | -84.6% (active) | -88% (active) | -94.1% (active) | -85.8% (active)
7 | COc1ccc(-c2c(NC(=O)Nc3ccc(Cl)c(C(F)(F)F)c3)cnn2-c2ccc(S(N)(=O)=O)cc2)cc1 | 42.6% | 75.8% | 51% | 53.5% | 9.7% (active) | 0.848% (active) | 43.7% | 39.2% | 31.6% | 34.7%
8 | CC[C@H]1[C@@H]2C=C[C@@H]3[C@H]4C/C=C\C(=O)NCCC[C@@H]5NC(=O)/C(=C(O)/C=C/[C@@H]4C[C@@H]3[C@H]2C[C@H]1C)C5=O | 51% | 1.14% (active) | 35.7% | -49.9% (active) | -51.2% (active) | -20.4% (active) | 67.7% | 36.8% | -80.9% (active) | 66%
9 | COc1ccc2c(c1)/C(=C/c1c(-c3cc(OC)c(OC)c(OC)c3Br)nc3sccn13)C(=O)N2 | 101% | 86.1% | 88.9% | 59.2% | 111% | 60.8% | 68.1% | 101% | 93.4% | 117%
10 | O=C(O)c1ccc2nc(-c3ccc(OCCCCCOc4ccc(-c5nc6ccc(C(=O)O)cc6[nH]5)cc4)cc3)[nH]c2c1 | 46% | 63.4% | 91.5% | 91.9% | 109% | 100% | 92.8% | 81.7% | -20.8% (active) | 8.79% (active)
11 | COc1ccc(Cl)cc1NC(=O)c1cc2c([nH]1)-c1nc(NC(=O)C(C)(C)C)sc1CC2 | 57.8% | 57.7% | 75.5% | 61.7% | 18.3% | 51.4% | 38% | 60.6% | 93.2% | 78.1%
12 | c1ccc2nc(Cn3cc[n+](Cc4ccc5ccccc5n4)c3)ccc2c1 | 48.7% | 70.8% | 95.3% | 82.5% | 77.7% | 34.3% | 34.5% | 77.5% | 101% | 25.6%
13 | Nc1c(C(=O)O)[nH]c(=O)[nH]c1=O | 103% | 93.8% | 102% | 108% | 104% | 104% | 84.3% | 71.9% | 104% | 115%
14 | CS(=O)(=O)Nc1cccc(-c2ccc3ncnc(Nc4cncc(Cl)c4)c3c2)c1 | 47.1% | 52.5% | 19.9% | 40.5% | 44.9% | 11.2% | 28.1% | 30.5% | 10.1% | 5.27% (active)
15 | COc1ccc(-c2c(C#N)cnc(N)c2-c2nc3cc(C)c(C)cc3[nH]2)cc1 | 44.9% | 99.3% | 38.2% | 57% | 36% | 68% | 45.6% | 27.2% | 25.8% | 68.7%
16 | CC(C)(C)C(=O)Nc1nc2c(s1)CCc1ccn(S(=O)(=O)c3ccccc3)c1-2 | 82.5% | 92.4% | 83.3% | 93.4% | 96.2% | 96.2% | 66.7% | 76.6% | 81.8% | 112%
17 | CCC1CN2C(=N1)c1ccccc1-c1cc(Cl)ccc12 (stereo not given) | 23.4% | -40.2% (active) | 28.3% | 5.88% (active) | -18.9% (active) | -12.2% (active) | -28.5% (active) | -21.7% (active) | -35.4% (active) | 18.4%
18 | O=C(Nc1ccc(-n2ccc3c(NC(=O)c4ccccc4)nccc32)cc1)Nc1ccc(Cl)c(Cl)c1 | 42.4% | 68% | -5.58% (active) | -58.1% (active) | -65.4% (active) | -6.97% (active) | -58.6% (active) | -75.8% (active) | -84% (active) | -53.4% (active)
19 | CN1CCN(Cn2nc(-c3cc(Cl)cc(Cl)c3Cl)n(/N=C/c3ccc(Cl)cc3)c2=S)CC1 | 92.5% | 104% | 67.6% | 95% | 106% | 43.7% | 91.1% | 94% | 89.1% | 118%
20 | CC(C(=O)O)N1C(N)=NNC1c1ccccc1O (stereo not given) | 86.3% | 84.6% | 82.3% | 81.5% | 84.7% | 77.7% | 74.8% | 83.3% | 104% | 103%
21 | CCOC(=O)C1CSC(C)(C(=O)OCC)N1 (stereo not given) | 99.5% | 95.5% | 104% | 90.6% | 106% | 84.7% | 76.7% | 98.9% | 90.8% | 105%
22 | Cc1c(Cl)ccc2c(C(=O)Cl)cc(-c3ccccc3)nc12 | 98.8% | 90.8% | 103% | 85.4% | 98.2% | 93.5% | 95.1% | 92.9% | 97.1% | 111%
23 | COc1cc(C(=O)NNC(=O)c2ccccc2O)cc(OC)c1OC | 101% | 96.8% | 93.5% | 99.7% | 102% | 83% | 61.9% | 82.9% | 97.6% | 94.3%
24 | O=C(Nc1ccc(-n2cc(-c3ccncc3)c(-c3ccc(O)c(Cl)c3)n2)cc1)Nc1ccc(Cl)c(C(F)(F)F)c1 | 16.2% | 50.2% | 27.3% | 28.3% | -1.85% (active) | -22.9% (active) | 9.38% (active) | 16.7% | -31.5% (active) | 41.3%
25 | C[C@H]1C=C(C[C@@H](O)CCCCCCCCCC[C@@H](O)[C@H]2CCC(=O)O2)C(=O)O1 | 95.5% | 96.5% | 94.2% | 109% | 113% | 68% | 73.3% | 110% | 96.8% | 92.5%
26 | CC(C)(C)OC(=O)N1CC(Cn2cc(C(F)(F)F)c3c(Cl)ncnc32)C1 | -68.9% (active) | 63.8% | -90.2% (active) | -83.7% (active) | -59% (active) | -64.5% (active) | 39.9% | 5.78% (active) | 107% | 63.8%
27 | C#C[C@@]1(O)[C@@H](CO)O[C@@H](n2cc(C(F)(F)F)c3c(N)ncnc32)[C@@H]1O | 2.72% (active) | -12.1% (active) | 16% | 7.02% (active) | 2.05% (active) | -13.7% (active) | -52.5% (active) | -4.98% (active) | 4.52% (active) | -77.1% (active)
